HIF-2a block: inhibitors of HIF-2a; 786-0 RCC cells HIF-2a reporter, luciferase luminescence, overnight; inhibition, % at 18.8 µM; hit rate 0.72% among 360,000; AID 624352;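 active means inhibition of the luminescence signal of 40% or more relative to plate controls, in a single-dose primary screen at 18.75 µM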
Shn3 inh set2: Schnurri-3 reporter inhibition in Clone20 osteoblasts; hit rate 0.52% among 360,000; AID 588674; Clone20 osteoblast Shn3 3'UTR firefly luciferase, 24 h; inhibition, % at 12.5 µM;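 active means mean inhibition of at least 75% with every replicate also reaching 75%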;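 further: 0% = median of neutral control wells and 100% = pilot-screen positive control compound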
MITF TRPM1 inh: inhibitors of MITF-driven TRPM1 promoter in melanoma cells | hit rate 0.83% among 330,000 | inhibition, % at 12.5 µM | SK-MEL-5 TRPM1 promoter luciferase, 24 h;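 active means mean inhibition across replicates of 60% or more, whatever share of single replicates reaches that level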
KKLEB tox: counter-screen for CF NF-kB inhibitors: cytotoxicity | activity change (cytotoxicity), % at 5 µM | KKLEB CF airway cells viability, ATPlite luminescence, overnight; active compounds read low; cells stimulated with P. aeruginosa culture filtrate | AID 602141 | hit rate 0.36% among 360,000;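 active means corrected activity change at or below -50% at 5 µM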
CF NFkB block: cystic fibrosis NF-kB activation inhibition. KKLEB NF-kB-GFP reporter, PAF-induced, GFP fluorescence overnight. hit rate 0.86% among 360,000. inhibition, % at 5 µM. AID 588850;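 active means at least 50% inhibition at 5 µM, scaled per plate between neutral and stimulator controls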;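 further: PAF is a Pseudomonas aeruginosa culture filtrate used as stimulus; plate controls were PAF-stimulated DMSO wells for no effect and unstimulated DMSO wells for full effect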
Peg3 prom inh-1: reduces Peg3 promoter-driven luciferase expression in HeLa; HeLa PEG-Prom luciferase reporter, luminescence, overnight; inhibition, % at 20 µM; hit rate 1.7% among 360,000; AID 588405;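 active means inhibition of at least 50% at 20 µM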
Peg3 prom inh-2: confirmation of Peg3 promoter inhibitors; shares compounds with Peg3 prom inh-1; HeLa PEG-Prom luciferase reporter, luminescence, overnight; inhibition, % at 20 µM; hit rate 84% among 1,300;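 active means at 20 µM dose, 40% or more inhibition averaged across four replicates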
CF NFkB inh conf: CF NF-kB inhibition confirmation, single concentration | shares compounds with CF NFkB block | KKLEB CF airway cells, PAF-induced NF-kB-GFP fluorescence, overnight | inhibition, % at 5 µM | hit rate 64% among 1,300; in the data active means inhibition above about 40%;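 further: stimulus PAF is a Pseudomonas aeruginosa filtrate and not platelet activating factor; plate controls were DMSO wells with stimulus for no effect and unstimulated DMSO wells for full effect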
Mdm2-MdmX confirm: Mdm2/MdmX (human) interaction inhibition, confirmed; shares compounds with HIF-2a block; SaOS-2 split-luciferase Mdm2/MdmX complementation, luminescence; inhibition, % at 8 µM; hit rate 99% among 740; AID 504601;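 active means mean inhibition of the luminescence signal across two replicates at or above 26 percent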
Target sequence (O15151 whole entry, looked up): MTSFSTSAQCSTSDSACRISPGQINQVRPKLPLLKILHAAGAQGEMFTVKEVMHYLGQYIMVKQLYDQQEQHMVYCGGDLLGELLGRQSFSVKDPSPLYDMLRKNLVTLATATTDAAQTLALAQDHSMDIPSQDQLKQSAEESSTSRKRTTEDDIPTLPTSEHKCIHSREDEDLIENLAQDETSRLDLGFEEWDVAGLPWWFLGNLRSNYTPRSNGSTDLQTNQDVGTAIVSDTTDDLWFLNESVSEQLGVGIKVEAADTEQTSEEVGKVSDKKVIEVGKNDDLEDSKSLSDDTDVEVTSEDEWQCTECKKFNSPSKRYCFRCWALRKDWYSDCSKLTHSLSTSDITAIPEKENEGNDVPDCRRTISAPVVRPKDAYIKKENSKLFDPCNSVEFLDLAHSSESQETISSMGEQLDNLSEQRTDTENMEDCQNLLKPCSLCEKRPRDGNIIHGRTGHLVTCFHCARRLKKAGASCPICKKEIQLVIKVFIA
Target sequence (Q00987 whole entry, looked up): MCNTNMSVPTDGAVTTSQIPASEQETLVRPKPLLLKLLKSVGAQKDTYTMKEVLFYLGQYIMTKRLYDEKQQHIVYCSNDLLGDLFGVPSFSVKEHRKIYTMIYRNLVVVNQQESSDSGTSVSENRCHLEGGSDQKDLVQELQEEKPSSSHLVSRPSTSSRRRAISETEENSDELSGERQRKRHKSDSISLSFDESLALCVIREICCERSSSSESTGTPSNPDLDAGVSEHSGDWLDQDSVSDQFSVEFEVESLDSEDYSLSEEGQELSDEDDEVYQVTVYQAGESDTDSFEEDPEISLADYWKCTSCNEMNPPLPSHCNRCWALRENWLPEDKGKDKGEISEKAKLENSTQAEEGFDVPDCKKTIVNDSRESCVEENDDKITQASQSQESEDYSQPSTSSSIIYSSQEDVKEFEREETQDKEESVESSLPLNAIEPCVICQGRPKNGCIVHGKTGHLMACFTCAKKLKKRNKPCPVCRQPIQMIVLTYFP
HIF-2a inh conf: HIF-2a inhibition, single concentration confirmation; shares compounds with HIF-2a block; 786-0 RCC cells, HIF-2a luciferase reporter luminescence, overnight; inhibition, % at 18.8 µM; hit rate 56% among 1,800;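 active means mean inhibition across four replicates of at least 40 percent at the single tested concentration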
HIF-1a counter: HIF-1a inhibition counter-screen for HIF-2a hits. shares compounds with HIF-2a block. inhibition, % at 18.8 µM. hit rate 72% among 1,800. MiaPaCa-2 HIF-1a luciferase reporter, desferoxamine, overnight. AID 651589;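 active means mean inhibition of the reporter signal across four replicates at the single tested dose of 50% or more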
* marks the source's active call; other numbers are inactive results; ? = inconclusive; . = no result given. Most compounds without a hit are left out; they make up all but 2.7% or so of the library.

SMILES | HIF-2a block | Shn3 inh set2 | MITF TRPM1 inh | KKLEB tox | CF NFkB block | Peg3 prom inh-1 | Peg3 prom inh-2 | CF NFkB inh conf | others
Cc1nn(-c2ccccc2Cl)c(Cl)c1/C=N/Nc1nc2ccccc2s1 | 73.6* | 83.0 | 98.2* | 1.4 | -8.7 | 72.4* | 75.3* | . | Mdm2-MdmX confirm=97.7*;HIF-2a inh conf=84.0*;HIF-1a counter=92.0*
CC(=O)CSc1ccc(-c2nc3cc(C)c(C)cc3[nH]2)cn1 | 67.1* | 68.8 | 82.7* | -16.9 | -5.5 | 84.5* | 70.5* | . | HIF-2a inh conf=85.0*;HIF-1a counter=99.7*
CN(CC(=O)Nc1ccccc1C(F)(F)F)C(=O)C1CCN(S(=O)(=O)c2ccc3c(c2)OCCO3)CC1 | 4.2 | -17.6 | 6.7 | 14.8 | -21.1 | 10.1 | . | .
O=C(COc1ccc(Cl)cc1Br)Nc1nnc(C2CC2)s1 | -62.4 | -81.0 | -32.4 | -5.1 | 5.1 | -59.2 | . | .
COc1ccc(S(=O)(=O)N2CCCCC2)cc1NC(=O)CCCNC(=O)c1ccc(Cl)cc1 | 4.5 | -6.1 | 7.2 | -2.9 | 23.4 | 7.2 | . | .
O=C(NCc1cccnc1)c1ccc(NS(=O)(=O)c2ccc(F)cc2)cc1 | 11.6 | -13.1 | 6.6 | 22.4 | -6.8 | 19.9 | . | .
O=C(CCl)N1N=C(c2ccco2)CC1c1cccs1 (centres undefined) | 40.5* | -3.8 | 74.5* | -20.5 | 58.2* | 90.0* | 77.9* | 26.6 | HIF-2a inh conf=-5.9;HIF-1a counter=72.5*
CC1(C(=O)NS(=O)(=O)Cc2cccc(Cl)c2)CCN1C(=O)c1ccc(C2CCCCC2)cc1 (centres undefined) | 7.1 | -8.1 | . | -4.3 | 20.7 | -6.9 | . | .
Cc1nn(-c2cc(N3CCCCCC3)ccc2[N+](=O)[O-])c(=O)c2ccccc12 | 4.0 | 14.2 | -2.5 | -8.3 | 5.2 | 7.6 | . | .
Cc1cc2cc(CCNC(=O)C(=O)c3c[nH]c4ccccc34)c(=O)[nH]c2cc1C | 12.7 | 26.6 | 12.0 | -0.5 | 59.2* | 59.2* | 59.3* | 52.2*
CC1CCN(c2ccc(-c3cccc(NC(=O)C(F)(F)F)c3)nn2)CC1 | 88.1* | 82.9 | 28.3 | -65.6* | 21.6 | 85.9* | 87.2* | . | HIF-2a inh conf=93.5*;HIF-1a counter=92.7*
Nc1nonc1-n1nnc(C(=O)N/N=C/c2ccc(Cl)cc2Cl)c1CN1CCCCC1 | 5.1 | -2.8 | -2.7 | 7.7 | -3.2 | 21.1 | . | .
CCc1nc(Sc2nnnn2-c2ccccc2)c2c3c(sc2n1)CCCC3 | 34.4 | -0.6 | 3.9 | -19.3 | 59.3* | 59.8* | 60.6* | 28.4
CCN(CC(=O)NCc1ccc(Cl)cc1)C(=O)CNS(=O)(=O)c1ccc(NC(C)=O)cc1 | 12.5 | -0.2 | 6.9 | 3.8 | -19.8 | 10.3 | . | .
Cc1c(CCC(=O)NCCCn2ccnc2)c(=O)oc2cc3oc4c(c3cc12)CCCC4 | -8.8 | 48.6 | -5.9 | 1.0 | 9.2 | -55.8 | . | .
COc1cccc2nc3c(C(=O)NCCN(C)C)cccc3cc12 | 43.0* | 70.4 | 77.1* | 0.4 | -117.0 | 98.9* | 97.2* | . | HIF-2a inh conf=31.3;HIF-1a counter=104.7*
O=C(NCC(=O)N1CCC2(CC1)NCCc1[nH]cnc12)c1cccc(Cl)c1 | 2.2 | -16.9 | -1.1 | 37.5 | -31.9 | -1.4 | . | .
Cc1cccc(NC(=O)CN(C)S(=O)(=O)c2ccc3c(c2)n(C)c(=O)c(=O)n3C)c1C | 7.9 | -15.1 | 1.9 | -13.7 | 19.4 | 12.0 | . | .
COc1cc(C=C2CN(C)C(=O)C2=O)ccc1O | -1.3 | -15.8 | . | -5.6 | 0.1 | 2.9 | . | .
CC(=O)C(=Cc1cccc(C#N)c1)C(=O)c1ccccc1 | 93.8* | 22.2 | . | -7.4 | 56.0* | 104.2* | 19.0 | -61.2 | HIF-2a inh conf=28.1;HIF-1a counter=87.0*
COc1ccc2[nH]cc(C(=O)CCl)c2c1 | 33.2 | -53.4 | 90.6* | -39.7 | 81.6* | 106.7* | 97.5* | 113.1* | Mdm2-MdmX confirm=102.5*
Cn1nnnc1Sc1ncnc2scc(-c3cccc4ccccc34)c12 | 53.0* | -4.3 | 34.2 | -42.6 | 47.5 | 98.4* | 97.4* | . | HIF-2a inh conf=68.0*;HIF-1a counter=105.0*
c1ccc(Nc2ncnc3sccc23)cc1 | -42.4 | -11.3 | -11.1 | -1.9 | 4.7 | -25.5 | . | .
O=C(Nc1ccc(-c2nc3ncccc3o2)cc1)c1ccc([N+](=O)[O-])o1 | -2.2 | 97.0* | 77.1* | -44.4 | 85.8* | 100.0* | 33.1 | -121.4
Cc1cc(N2CCN(C)CC2)ccc1NC(=O)c1c2c(nc3ccccc13)CCN(Cc1ccccc1)C2 | 27.2 | 38.5 | 86.7* | -75.8* | 10.3 | 108.8* | 86.7* | . | Mdm2-MdmX confirm=102.5*
SMILES | HIF-2a block | Shn3 inh set2 | MITF TRPM1 inh | KKLEB tox | CF NFkB block | Peg3 prom inh-1 | Peg3 prom inh-2 | CF NFkB inh conf | others
COC(OC)C1(CCc2ccccc2)NC(=O)NC1=O (centres undefined) | -0.9 | 2.6 | 6.3 | 0.4 | 2.4 | 8.2 | . | .
O=[N+]([O-])c1cc(Cl)cc(/C=N\Nc2ccccn2)c1O | 7.8 | 89.1* | 58.1 | -92.8* | 85.3* | 54.5* | 54.7* | . | Mdm2-MdmX confirm=88.0*
CC1(C)Cc2c(cnn2-c2cccc(F)c2)C(NC(=O)CN2CCCC2=O)C1 (centres undefined) | -44.4 | -44.5 | -17.6 | 11.6 | -22.2 | -46.9 | . | .
CCOC(=O)c1ccc2nc(Nc3nc4ccc(F)cc4s3)sc2c1 | 90.7* | 34.5 | 96.4* | -9.5 | 25.0 | 95.9* | 93.1* | . | HIF-2a inh conf=93.4*;HIF-1a counter=72.5*
CCCC(=O)NC(c1ccccc1Cl)c1ccc2cccnc2c1O (centres undefined) | 4.2 | ? | . | -7.8 | 12.7 | 52.9* | 61.9* | . | Mdm2-MdmX confirm=91.5*
CC(NC(=O)c1ccc([N+](=O)[O-])o1)C12CC3CC(CC(C3)C1)C2 (centres undefined) | 64.2* | 50.6 | 69.8* | -70.3* | 99.6* | 86.2* | 76.7* | . | HIF-2a inh conf=21.4;HIF-1a counter=102.7*
Cc1ccc(Sc2ncnc(N)c2[N+](=O)[O-])cc1 | -18.1 | -24.4 | 0.2 | 0.7 | 33.9 | -1.4 | . | .
CCC1Oc2ccccc2N(CC(=O)N2CC(C)CC(C)C2)C1=O (centres undefined) | 1.5 | -11.0 | . | -5.9 | 26.7 | 12.3 | . | .
CCCc1c(C(=O)N/N=C(\C)c2ccc(O)cc2)nnn1-c1nonc1N | -5.6 | 4.3 | -1.7 | 5.8 | 5.2 | -13.1 | . | .
COc1cc(/C=C/C(=O)N2CCC=CC2=O)cc(OC)c1OC | 94.3* | 38.0 | 92.3* | 16.5 | 80.7* | 103.6* | 93.6* | 33.5 | HIF-2a inh conf=82.6*;HIF-1a counter=103.5*
COc1cc(/C=C/C(C)=O)cc(OC)c1OC | 8.2 | -37.7 | 0.1 | 10.3 | -5.6 | -0.6 | . | .

Screens from PubChem.
